PubChem BioAssay (NCI)
About 83,000 compounds went through this panel and 20% of them were active in at least one assay; those are over-represented in the sample as a whole.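 Single-concentration screen, 48 h exposure, 96-well plates. Endpoint: percent growth. Below 10 = active.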 Values without a mark were called inactive. Active and inactive are the calls of the source.

Test system: MDA-MB-468 breast
Test: NCI-60 one-dose screen, 48 h (100 = growth as untreated, 0 = no growth, -100 = all killed)
Details: 10 µM unless noted

| Compound | growth |
| --- | --- |
| [2H]C1([2H])NC([2H])([2H])C([2H])([2H])N(c2ccc(Nc3ncc4cc(C(=O)N(C)C)n(C5CCCC5)c4n3)nc2)C1([2H])[2H] | 99.5% |
| COc1ccc(NC(=O)c2c(Nc3ccc(OC)cc3OC)n[nH]c2N)c(OC)c1 | 82.3% |
| O=C1Nc2ccccc2SC1C1SC(=S)N(Cc2ccccc2)C1=O (stereo unspecified) | 31.4% |
| Cn1ccnc1C(=O)/C=C/c1ccc(CC(=O)Nc2ccc(Br)cc2)cc1 | 0.947% (active) |
| CCCn1nc(C(=O)N2CCCCC2)c2c1CCC(N1CCC(c3ccncc3)CC1)C2 (stereo unspecified) | 104% |
| Cc1cccc2nc3c(n12)C(=O)C(=O)c1ccccc1-3 | 79.9% |
| FC(F)(F)c1nn[nH]n1 | 99% |
| O=C(CSc1nc2sc3c(c2c(=O)n1-c1ccccc1)CCCCC3)N/N=C/c1cccc([N+](=O)[O-])c1 | 19.2% |
| CCOc1cc2c(Cl)ncnc2c(OCC)c1OCC | -51.3% (active) |
| Oc1ccc(N=Nc2nccs2)c(O)c1 | 48.5% |
| CC(=O)Nc1ccc(NC(=O)Nc2cccc(-c3nc(-c4ccc(NC(=O)c5cccnc5)cc4Cl)no3)c2)cc1C(F)(F)F | -84.7% (active) |
